SMILES strings stand for the structures. The source made the active and inactive calls.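 How the source made its calls, unless noted: active means visually confirmed hit in the image check and inhibition above 20%; inconclusive means visually confirmed hit but inhibition not above 20%; inactive means no visual hit in the image check.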

Assay [1] is described as follows: inhibitors of TNFa-induced NFkB p65 translocation, primary screen, imaging, HUVEC, MLSMR starter and 10KST1 sets (AID 438;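 active means inhibition above 20% together with a positive visual image hit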;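 further: compound added about 3h40 before a 20 min TNFalpha stimulation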;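 on inhibition: signal is the nuclear over cytoplasmic p65 intensity ratio per well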). As to conditions: HUVEC TNFa-induced p65 nuclear translocation; cell count: measured here: nuclei count (cytotoxicity indicator), at 2.08 µM; inhibition: at 2 µM, stronger effect = higher value, 0% TNFa-plus-vehicle, 100% no-TNFa wells.
Assay [2] in a line: inhibitors of mutant huntingtin aggregation, primary screen, imaging, exon1htt(103Q)mCFP cells, high-content imaging (AID 483;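 active means visual image review flags a hit and inhibition of aggregation exceeds 20%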;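 further: compound exposure lasted 3 days before fixation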;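 on nuclei count: percent of the per-plate median nuclei count of sample wells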). The following applies: exon1htt(103Q)mCFP cell line, aggregate imaging, at 2 µM; inhibition of aggregation: stronger effect = higher value; nuclei count: measured here: cell count, toxicity.
Assay [3] in a line: inhibitors of E-selectin induction by TNFa, primary screen, imaging, HUVEC, immunofluorescence, MLSMR starter and 10KST1 sets (AID 487).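 On inhibition: signal is fraction of cell area covered by stained E-selectin grains.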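 On nuclei count: 100% = median nuclei count of all wells on the same plate.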 As to conditions: HUVEC TNFalpha-induced E-selectin immunofluorescence imaging, at 2 µM; inhibition: stronger effect = higher value; nuclei count: measured here: cell number, toxicity.
The target in assay [4] is Voltage-gated potassium channel subunit beta-2 (Rattus norvegicus) (UniProt P62483). Put plainly: KvBeta enzyme negative modulators, primary screen, biochemical, NADPH fluorescence (AID 622;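 active means fluorescence slope higher than the sample average by over 3 SD, cut at about -0.22 in these data, passing the limit was not always enough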;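 further: slope of raw intensity against log time taken from 70 to 1610 s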). The following applies: recombinant KvBeta, 4-cyanobenzaldehyde reduction, at 10 µM, stronger effect = higher value.
Voltage-gated potassium channel subunit beta-2 (Rattus norvegicus), sequence (P62483 whole entry, looked up): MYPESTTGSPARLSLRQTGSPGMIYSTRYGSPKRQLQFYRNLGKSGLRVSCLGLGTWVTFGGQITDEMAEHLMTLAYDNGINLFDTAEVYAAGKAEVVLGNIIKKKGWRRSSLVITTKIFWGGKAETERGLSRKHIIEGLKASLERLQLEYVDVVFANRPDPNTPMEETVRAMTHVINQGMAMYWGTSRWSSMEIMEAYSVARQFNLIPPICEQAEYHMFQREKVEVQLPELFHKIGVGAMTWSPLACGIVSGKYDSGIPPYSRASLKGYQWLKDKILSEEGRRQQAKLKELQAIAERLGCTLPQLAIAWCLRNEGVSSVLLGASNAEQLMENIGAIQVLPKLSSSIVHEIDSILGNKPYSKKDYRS
Assay [5] has the same target. Description: KvBeta positive modulators, primary screen, biochemical, NADPH fluorescence (AID 623;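 active means NADPH fluorescence slope more negative than the mean of all samples by about 3 SD, 99.7% confidence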;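 further: fluorescence intensity change per second fitted from 20 to 320 s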). As to conditions: Recombinant KvBeta, NADPH fluorescence decrease slope, 10 min; at 10 µM; stronger effect = lower value.
Assay [6] concerns the target Alpha-2C adrenergic receptor (Homo sapiens) (UniProt P18825). Put plainly: modulators of alpha2C/GIRK thallium flux, primary screen, cell-based, HEK293 alpha2C/GIRK1/2 (AID 624;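 active means fluorescence slope after compound addition differing from the mean of all screened samples at 99.7% confidence, in either direction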;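 further: slope of fluorescence ratio to pre-addition baseline per second over 15 to 24 s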). As to conditions: thallium flux BTC fluorescence, at 10 µM, actives lie on both sides.
A short description of assay [7]: inhibitors of Sendai virus-induced IRF3 signaling, primary screen, TLR/RLR signaling modifier project, cell-based, Sendai virus stimulus, luciferase, 10K MLSCN set (AID 602276;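 active means inhibition at or above 50% at 10 µM; inactive means inhibition below 50%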;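 further: firefly luciferase from ISG56 promoter only with Renilla not read in this screen; 0% = Sendai virus plus DMSO and 100% = medium plus DMSO without virus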). The following applies: HEK293 RL24 IRF3 luciferase reporter, at 10 µM, stronger effect = higher value.
Assay [8] can be described thus: inhibitors of poly I:C-induced TLR3 signaling, primary screen, cell-based, poly I:C stimulus, luciferase, 10K MLSCN set (AID 602277;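 active means inhibition of the reporter signal at or above 50%; inactive means inhibition below 50%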). The following applies: HEK293-TLR3 RL24 IRF3 luciferase reporter, at 10 µM, stronger effect = higher value.

Alpha-2C adrenergic receptor (Homo sapiens), sequence (P18825 whole entry, looked up): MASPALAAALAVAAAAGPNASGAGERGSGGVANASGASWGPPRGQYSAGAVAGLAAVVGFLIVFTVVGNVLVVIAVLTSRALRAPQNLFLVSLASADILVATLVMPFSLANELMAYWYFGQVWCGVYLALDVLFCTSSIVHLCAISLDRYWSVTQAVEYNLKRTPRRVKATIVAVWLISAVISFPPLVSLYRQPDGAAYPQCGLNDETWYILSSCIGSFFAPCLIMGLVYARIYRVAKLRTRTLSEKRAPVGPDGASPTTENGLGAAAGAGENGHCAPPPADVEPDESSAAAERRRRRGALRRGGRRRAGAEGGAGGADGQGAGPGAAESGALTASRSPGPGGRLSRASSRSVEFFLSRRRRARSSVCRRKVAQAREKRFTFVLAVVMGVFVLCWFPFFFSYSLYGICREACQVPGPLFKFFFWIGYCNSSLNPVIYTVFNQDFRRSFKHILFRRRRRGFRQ

For `Nc1nnnn1/N=C/c1ccccc1OCc1ccccc1`, the cell count in assay [1] was found to be 474. The inhibition is 4.5% (inactive) in assay [1], -283% (inactive) in assay [3], 7.71% (inactive) in assay [7] and 0.143% (inactive) in assay [8]. For the same compound, the inhibition of aggregation in assay [2] was -2.8% (inactive). Moreover, the nuclei count in assay [2] is 101%; in assay [3] it was 138%. The fluorescence slope in assay [4] was -0.496 (inactive). Besides, the NADPH fluorescence slope in assay [5] is -4.4e-05 (inactive). The slope in assay [6] was 0.00612 (inactive).
Take `Cc1ccc(C2c3sc(=O)[nH]c3SC3C(=O)NC(=O)C32)cc1` (stereo not drawn): the cell count in assay [1] was determined as 401. The inhibition in assay [1] was 6.1% (inactive); in assay [3] it was -18% (inactive); in assay [7], 1.16% (inactive); in assay [8] it was 58.9% (active). The inhibition of aggregation in assay [2] was 11.3% (inactive). Besides, the nuclei count in assay [2] came to 88.3%; in assay [3], 99.5%. The fluorescence slope in assay [4] was -0.558 (inactive). Moreover, the NADPH fluorescence slope in assay [5] was -2.2e-05 (inactive). Besides, in assay [6], the slope is 0.00486 (inactive).
As to `O=S(=O)(c1ccc2nc(Cc3cccc(C(F)(F)F)c3)[nH]c2c1)N1CCOCC1`, the cell count in assay [1] came to 383. Besides, the inhibition was 1% (inactive) in assay [1], -277% (inactive) in assay [3], 11.9% (inactive) in assay [7] and 26.3% (inactive) in assay [8]. In addition, the inhibition of aggregation in assay [2] is 0% (inactive). Moreover, the nuclei count amounted to 88.3% in assay [2] and 105% in assay [3]. In addition, in assay [4], the fluorescence slope was -0.615 (inactive). Further, the NADPH fluorescence slope in assay [5] was -2.8e-06 (inactive). The slope in assay [6] is 0.00522 (inactive).
On to `Cc1ccc(-c2noc(CN3CCN(c4ccccc4F)CC3)n2)cc1`, for which the cell count in assay [1] was 468. In addition, the inhibition in assay [1] was -2.6% (inactive); in assay [3], -30.6% (inactive); in assay [7], 14.7% (inactive); in assay [8] it was 39% (inactive). In addition, the inhibition of aggregation in assay [2] is -0.3% (inactive). Also, the nuclei count in assay [2] was 84.1%; in assay [3] it was 101%. For the same compound, the fluorescence slope in assay [4] is -0.556 (inactive). Besides, the NADPH fluorescence slope in assay [5] is -3.7e-05 (inactive). For the same compound, the slope in assay [6] was 0.00746 (inactive).
For the compound `O=C(CN1CCCN(S(=O)(=O)c2ccc(F)cc2)CC1)Nc1ccccc1Br`, the cell count in assay [1] was 220. For the same compound, the inhibition in assay [1] was -1.3% (inactive); in assay [3], -17.3% (inactive); in assay [7], 3.65% (inactive); in assay [8] it was 9.12% (inactive). In addition, the inhibition of aggregation in assay [2] was 2% (inactive). For the same compound, the nuclei count in assay [2] was found to be 108%; in assay [3], 118%. Besides, the fluorescence slope in assay [4] was -0.504 (inactive). In assay [5], the NADPH fluorescence slope was 2.2e-05 (inactive). The slope in assay [6] was 0.00558 (inactive).
As to `COc1ccc(N2CCN(Cc3nc4c(c(=O)n(C)c(=O)n4C)n3Cc3ccccc3C)CC2)cc1`, in assay [1], the cell count worked out at 719. For the same compound, the inhibition in assay [1] is -14% (inactive); in assay [3], -7.8% (inactive); in assay [7] it was 14.4% (inactive); in assay [8], 39.9% (inactive). Besides, the inhibition of aggregation in assay [2] is 5.8% (inactive). In addition, the values for the nuclei count in assay [2] and in assay [3] were 100% and 129%, respectively. Further, the fluorescence slope in assay [4] is -0.428 (inactive). In assay [5], the NADPH fluorescence slope was -2.3e-05 (inactive). Further, the slope in assay [6] was 0.00487 (inactive).
In the case of `CCN(CC)C1CCCCC1NS(=O)(=O)c1ccc(Cl)cc1` (stereo not drawn), in assay [1], the cell count was 528. Besides, the inhibition in assay [1] was -9.2% (inactive); in assay [3], -17.6% (inactive); in assay [7] it was 45.1% (inactive); in assay [8], 28% (inactive). In assay [2], the inhibition of aggregation was 14.4% (inactive). In addition, the nuclei count in assay [2] came to 96.8%; in assay [3], 82.7%. The fluorescence slope in assay [4] was -0.538 (inactive). Moreover, the NADPH fluorescence slope in assay [5] was -1.7e-06 (inactive). For the same compound, in assay [6], the slope was 0.00692 (inactive).
For the compound `Cc1cccc(-n2ncc3c(N4CCC5(CC4)OCCO5)ncnc32)c1`, the cell count in assay [1] was 617. In addition, the inhibition in assay [1] is 1.3% (inactive); in assay [3], -15.1% (inactive); in assay [7], -34.4% (inactive); in assay [8] it was -101% (inactive). The inhibition of aggregation in assay [2] was -14.8% (inactive). Further, the nuclei count stood at 97.6% in assay [2] and 107% in assay [3]. For the same compound, the fluorescence slope in assay [4] is -0.549 (inactive). Moreover, the NADPH fluorescence slope in assay [5] is -6.5e-05 (inactive). Besides, in assay [6], the slope is 0.00695 (inactive).
`CCN(CC)c1ccc(-c2c(C#N)c(N)nc(OC)c2C#N)cc1`: the cell count in assay [1] was found to be 426. In addition, the inhibition in assay [1] was -3.8% (inactive); in assay [3], -13.4% (inactive); in assay [7], -0.552% (inactive); in assay [8], 18.3% (inactive). The inhibition of aggregation in assay [2] was -21% (inactive). Besides, the values for the nuclei count in assay [2] and in assay [3] were 112% and 113%, respectively. The fluorescence slope in assay [4] was -0.0839 (inactive). For the same compound, the NADPH fluorescence slope in assay [5] is 5.4e-06 (inactive). Also, in assay [6], the slope was 0.00577 (inactive).
With `O=C1C2CC=C(Cl)CC2C(=O)N1c1ncn[nH]1` (stereo not drawn), the cell count in assay [1] came out at 329. Moreover, the inhibition in assay [1] is 5.5% (inactive); in assay [3], -62.1% (inactive); in assay [7], 12.6% (inactive); in assay [8] it was 14% (inactive). The inhibition of aggregation in assay [2] was 7.6% (inactive). Further, the nuclei count in assay [2] was found to be 98.3%; in assay [3], 113%. For the same compound, the fluorescence slope in assay [4] was -0.483 (inactive). Moreover, the NADPH fluorescence slope in assay [5] is -5.8e-05 (inactive). For the same compound, the slope in assay [6] is 0.00499 (inactive).
Turning to `Cc1ccc(C)c(-n2c(CNC(=O)c3ccco3)nnc2SCC(=O)Nc2nnc(C)s2)c1`, the cell count in assay [1] amounted to 656. The inhibition was -6.4% (inactive) in assay [1], 3.7% (inactive) in assay [3], 14.2% (inactive) in assay [7] and 36.2% (inactive) in assay [8]. Besides, in assay [2], the inhibition of aggregation is 20.8% (inactive). Besides, the results for the nuclei count in assay [2] and in assay [3] were 99.5% and 120%, respectively. Also, the fluorescence slope in assay [4] is -0.528 (inactive). For the same compound, the NADPH fluorescence slope in assay [5] is -3e-05 (inactive). For the same compound, in assay [6], the slope was 0.0063 (inactive).
With `CCCCC(CC)CNC(=O)C1CCCN(S(=O)(=O)c2cnc[nH]2)C1` (stereo not drawn), in assay [1], the cell count worked out at 565. The inhibition is 8.7% (inactive) in assay [1], 0.3% (inactive) in assay [3], 10.8% (inactive) in assay [7] and 15.8% (inactive) in assay [8]. The inhibition of aggregation in assay [2] was 2.1% (inactive). Besides, the nuclei count in assay [2] worked out at 75.2%; in assay [3] it was 104%. Also, the fluorescence slope in assay [4] was -0.491 (inactive). Besides, the NADPH fluorescence slope in assay [5] was -1.6e-05 (inactive). Further, the slope in assay [6] is 0.00613 (inactive).
For the compound `COc1ccccc1OCC(=O)NCC1CCCCC1`, the cell count in assay [1] is 394. Moreover, the inhibition in assay [1] was -28.2% (inactive); in assay [3] it was 28.4% (inactive); in assay [7], -1.17% (inactive); in assay [8], -7.1% (inactive). For the same compound, the inhibition of aggregation in assay [2] was 5.6% (inactive). Further, the nuclei count in assay [2] was found to be 108%; in assay [3], 102%. In addition, in assay [4], the fluorescence slope is -0.413 (inactive). The NADPH fluorescence slope in assay [5] was -2.9e-05 (inactive). Besides, the slope in assay [6] was 0.00305 (inactive).

The values are drawn from PubChem BioAssay.
